Drawing on PubChem BioAssay AID1456 (Vanderbilt High Throughput Screening Facility, 2008), this text covers B-score of Tl+ flux slope (higher = more flux/activation; lower = inhibition) for 49 compounds.

About 4,100 (2.2%) of roughly 190,000 compounds were called active. The sample holds actives, similar compounds and a random draw of the others, so the mix is not that of the screen. Unmarked numbers belong to inactive results.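 How the source made its calls: active means thallium flux slope and its plate-corrected score both differing from the plate sample mean at a set confidence after two filtering rounds, in either direction; inactive means the rest.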

Chain of Solute carrier family 12 member 5 (Homo sapiens) (Q9H2X9 whole entry, looked up): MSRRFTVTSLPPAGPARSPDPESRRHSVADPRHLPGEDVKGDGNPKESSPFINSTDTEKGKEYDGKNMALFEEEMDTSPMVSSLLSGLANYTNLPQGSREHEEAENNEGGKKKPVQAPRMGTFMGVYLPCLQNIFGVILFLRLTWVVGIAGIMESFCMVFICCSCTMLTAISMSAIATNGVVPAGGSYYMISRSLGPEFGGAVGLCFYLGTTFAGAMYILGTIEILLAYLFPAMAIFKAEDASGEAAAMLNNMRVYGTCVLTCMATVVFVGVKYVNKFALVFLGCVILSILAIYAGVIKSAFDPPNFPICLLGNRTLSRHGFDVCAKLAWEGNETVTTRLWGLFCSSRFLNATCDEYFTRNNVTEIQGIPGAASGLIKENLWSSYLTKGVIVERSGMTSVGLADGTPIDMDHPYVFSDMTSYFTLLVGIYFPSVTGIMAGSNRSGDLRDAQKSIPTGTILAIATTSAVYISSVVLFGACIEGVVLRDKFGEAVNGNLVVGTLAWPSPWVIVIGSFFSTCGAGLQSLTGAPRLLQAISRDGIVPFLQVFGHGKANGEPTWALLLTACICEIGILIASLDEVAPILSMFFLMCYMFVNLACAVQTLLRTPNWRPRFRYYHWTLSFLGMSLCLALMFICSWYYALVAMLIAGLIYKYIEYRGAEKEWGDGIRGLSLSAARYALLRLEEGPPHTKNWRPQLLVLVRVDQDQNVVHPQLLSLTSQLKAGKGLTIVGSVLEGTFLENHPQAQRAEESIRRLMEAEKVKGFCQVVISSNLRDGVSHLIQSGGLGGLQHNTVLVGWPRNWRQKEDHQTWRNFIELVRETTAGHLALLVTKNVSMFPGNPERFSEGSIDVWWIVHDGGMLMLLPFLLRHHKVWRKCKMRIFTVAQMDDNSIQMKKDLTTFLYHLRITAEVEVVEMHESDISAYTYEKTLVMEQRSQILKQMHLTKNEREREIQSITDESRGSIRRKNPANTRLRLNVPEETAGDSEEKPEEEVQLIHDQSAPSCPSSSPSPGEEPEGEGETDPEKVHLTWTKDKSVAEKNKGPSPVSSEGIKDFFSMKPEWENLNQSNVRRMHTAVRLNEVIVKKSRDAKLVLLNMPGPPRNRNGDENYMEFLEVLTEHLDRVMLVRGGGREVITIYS

The experiment has as its target Solute carrier family 12 member 5 (Homo sapiens) (UniProt Q9H2X9). Nature of the experiment: modulation of human KCC2 ion transport – cell-based, HEK293 KCC2, FluoZin-2 fluorescence, MLSMR, primary screen (AID 1456).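 Further: slope of fluorescence scaled to starting intensity during 10 to 20 s after thallium.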 The note with it: KCC2 cells, thallium flux FluoZin-2 fluorescence; at 10 µM.
Turning to `c1nnc2c3c4c(sc3ncn12)CCC4`, the B-score of Tl+ flux slope (higher = more flux/activation; lower = inhibition) is -0.0315.
For `COc1ccc(N=Nc2ccc(O)c(P(=O)(c3ccccc3)c3ccccc3)c2)cc1`, the B-score of Tl+ flux slope (higher = more flux/activation; lower = inhibition) is -0.282.
For `O=C(Nc1nc(-c2ccncc2)cs1)C1COc2ccccc2O1` (centres undefined) the value was -0.139.
For `CCOC(=O)c1cc(C#N)c(N2CCCCC2)nc1-c1ccccc1` the value was 0.496; for `CC(C)CNC(=O)COC(=O)/C=C/c1ccco1`, 0.238.
For `O=C(O)C(NS(=O)(=O)c1cccc2nsnc12)c1ccccc1` (centres undefined) the value was 0.0778; for `Cc1ccc(C(=O)NNC2=Nc3cc([N+](=O)[O-])ccc3OC2)cc1`, 0.865; for `N#Cc1nc(Cc2cccc3ccccc23)oc1NCc1ccc2c(c1)OCO2`, -5.13 (active).
Take `CCc1nc(NCCO)c(C#N)c2c1CCCC2`: the B-score of Tl+ flux slope (higher = more flux/activation; lower = inhibition) is -0.68.
Take `O=C(CCc1ccccc1)NCc1cccnc1`: the B-score of Tl+ flux slope (higher = more flux/activation; lower = inhibition) is 0.123.
Then `Cc1ccccc1NC(=S)Nc1cccc([N+](=O)[O-])c1`, with 0.705; and `CNC(=S)NNC(=O)c1ccc(N(C)C)cc1`, with 0.736.
With `COc1ccc(-c2nn(C)c(=O)c3ccccc23)cc1CNC(=O)C1CCCCC1`, the B-score of Tl+ flux slope (higher = more flux/activation; lower = inhibition) is -0.0309.
For the compound `N#Cc1ccccc1Sc1ccccc1C(=O)OCC(=O)NC1CCCCC1`, the B-score of Tl+ flux slope (higher = more flux/activation; lower = inhibition) was -0.81.
For `COc1cccc(CNC(=O)CCN2C(=S)NC(C)(C)CC2C)c1` (centres undefined) the value was -1.19; for `CCn1c(=S)[nH]c2sc3c(c2c1=O)CCCCC3`, 75.1 (active).
Turning to `CC(=O)NC(=S)Nc1ccc(NC(=O)c2cccnc2)cc1`, the B-score of Tl+ flux slope (higher = more flux/activation; lower = inhibition) is 1.03.
For `O=C(Nc1cc(C(F)(F)F)ccc1Cl)C(=O)N1CCCCC1` the value was 0.245; for `COc1ccc(/C=C/C(=O)c2ccc(OC)cc2O)cc1`, -1.21.
For `O=C(CSc1ccc(-c2cccs2)nn1)Nc1ccccc1F` the value was -2.89 (active); for `Cc1ccc(C(=O)N/C(=C\c2ccco2)C(=O)NC2CCS(=O)(=O)C2)cc1` (centres undefined), -1.21.
As to `COc1cc(/C=C2/C(=O)NN(c3ccc(F)cc3)C2=O)cc([N+](=O)[O-])c1O`, the B-score of Tl+ flux slope (higher = more flux/activation; lower = inhibition) was -2.31.
`Fc1ccc(Nc2nnns2)cc1`: the B-score of Tl+ flux slope (higher = more flux/activation; lower = inhibition) was -0.138.
For `CCOC(=O)C1=C(N)N2C(=O)C(C)SC2=C(C(=O)OCC)C1c1cc(OC)c(OC)c(OC)c1` (centres undefined) the value was -0.308.
Then `Fc1ccc(NC(=S)N2CCc3[nH]c4ccccc4c3C2)cc1`, with -0.241.
On to `COCc1cc(=O)[nH]c(SC)n1`, for which the B-score of Tl+ flux slope (higher = more flux/activation; lower = inhibition) is -0.453.
As for `FC(F)Oc1ccccc1NC(=S)Nc1cccc(Cl)c1Cl`, the B-score of Tl+ flux slope (higher = more flux/activation; lower = inhibition) is 6.89 (active).
For `CCOc1ccc(C2NC(=S)NC3=C2CCc2ccccc23)cc1` (centres undefined), the B-score of Tl+ flux slope (higher = more flux/activation; lower = inhibition) was 0.359.
Consider `COc1ccc(NC(=O)c2ccccc2[N+](=O)[O-])cc1OC`, for which the B-score of Tl+ flux slope (higher = more flux/activation; lower = inhibition) was 4.22 (active).
Turning to `Nc1nnn(CC(=O)N/N=C/c2ccc(O)cc2)n1`, the B-score of Tl+ flux slope (higher = more flux/activation; lower = inhibition) was 0.292.
For `O=C(CSc1nnnn1-c1ccc(O)cc1)c1ccc(F)cc1` the value was -0.119.
Then `c1ccc2c(c1)OCC(c1nn3cnnc3s1)O2` (centres undefined), with -0.604; and `Cc1ccc(N(C(=O)c2sc(C)nc2C)C(C(=O)NC(C)(C)C)c2ccncc2)cc1` (centres undefined), with 0.0067; and `c1ccc2c(C[n+]3csc4ccccc43)cccc2c1`, with 4.99 (active).
For the compound `CSc1sc(C(=O)NNC(=O)c2ccc(Cl)cc2)c2c1C=CCC2`, the B-score of Tl+ flux slope (higher = more flux/activation; lower = inhibition) is 12.5 (active).
Turning to `CCC1(C)Cc2c(sc3nc4n(c(=O)c23)CCCS4)CO1` (centres undefined), the B-score of Tl+ flux slope (higher = more flux/activation; lower = inhibition) is -0.0542.
For `c1ccc2c(CSCc3nc4ccccc4[nH]3)cccc2c1` the value was -2.07; for `CC(CC(=O)N1CCN(c2ccccc2)CC1)c1ccccc1` (centres undefined), -0.358.
Then `COC(=O)c1sccc1NC(=O)c1csc2c1CCCC2`, with -0.108; and `COc1ccc(Cl)cc1C(=O)NNC(=S)NC(=O)/C=C/c1ccco1`, with 28.5 (active).
On to `COc1ccc(N2C(=O)CC(Nc3ccc(F)cc3)C2=O)c([N+](=O)[O-])c1` (centres undefined), for which the B-score of Tl+ flux slope (higher = more flux/activation; lower = inhibition) is -1.31.
Then `COc1ccc(-n2c(C)csc2=S)cc1`, with 0.0167.
For the compound `NCC(=O)c1cccc2ccc[n+]([O-])c12`, the B-score of Tl+ flux slope (higher = more flux/activation; lower = inhibition) is 1.34.
For `Cc1ccc(C2CC(c3cccc(C)c3)n3nc(N)nc3N2)cc1` (centres undefined) the value was 1.35; for `O=c1c2ccccc2[nH]c(=S)n1CCN1CCC(=C(c2ccc(F)cc2)c2ccc(F)cc2)CC1`, 8.36 (active); for `C=CCn1c(SCc2csc(C)n2)nc2scc(-c3ccc(C)o3)c2c1=O`, 0.11.
In the case of `O=C(COC(=O)c1cc([N+](=O)[O-])ccc1NCc1ccccc1)NC1CCCCC1`, the B-score of Tl+ flux slope (higher = more flux/activation; lower = inhibition) is -3.78 (active).
On to `O=C(NNc1ccccc1Cl)C(O)(c1cccc(C(F)(F)F)c1)c1cccc(C(F)(F)F)c1`, for which the B-score of Tl+ flux slope (higher = more flux/activation; lower = inhibition) is 14.9 (active).
Then `CN(C)c1ccc(C=C2C(=O)OC3(CCCC3)OC2=O)cc1`, with -0.977.
